Reference: PubChem BioAssay (NCATS)
Records with an inconclusive call do not appear. A number with no mark means an inactive call. Active and inactive are the calls of the source. Calls follow the shape of the dose curve; as a rule, active = well fitted cell-killing curve with a large enough effect; inconclusive = small, poorly fitted or top-dose-only effect; inactive = flat fitted curve, though single readings scatter. Numbered stars: 1 amine (or outer) side, 2 acyl side, 3 side chain; on linkers, the order of the positions; unused ones are H or OH. Square brackets hold non-standard residues; d marks the D form. Peptide text beside a SMILES is read from it. ξ: configuration not given here. X4 = O=C(C1CC2(c3ccc(O)cc3)c3ccccc3NC2N1[*:1])[*:2]; ξW = NC(Cc1c[nH]c2ccccc12)C(=O)O; ξY = NC(Cc1ccc(O)cc1)C(=O)O

Assay: KB-8-5-11 Cancer Cell Toxicity qHTS against the NCATS CANVASS Library (AID 1347364); also: nearly all actives have a fitted effect of over 75% in size
Conditions: KB-8-5-11 MDR cells viability, CellTiter-Glo, 72 h; series mostly up to 46.1 µM; activity change, negative = toxicity: at the top concentration
From the text: Natural products and their derivatives continue to be wellsprings of nascent therapeutic potential. However, many laboratories have limited resources for biological evaluation, leaving their previously isolated or synthesized compounds largely or completely untested. To address this issue, the Canvass library of natural products was assembled (https://tripod.nih.gov/canvass), in collaboration with academic and industry researchers, for quantitative high-throughput screening (qHTS) across a diverse set of cell-based and biochemical assays. The pure (>85% purity by liquid chromatography/mass spectrometry [LC/MS]) Canvass library of 346 natural products were submitted by 45 academic laboratories and companies around the world. We collected pure natural products to circumvent deconvolution and structure elucidation due to time and resource limitations. The library was formatted into 1536-well plates and evaluated in 50 qHTS (in an 11-pnt concentration series) bioassays with broad scope of disease-relevant mechanisms. The resulting data set from 50 different assays was then systematically analyzed to identify overall trends and specific natural products with interesting biological activities. Reported herein are the results of each individual qHTS and their corresponding assay protocol. […] National Center for Advancing Translational Sciences (NCATS), Rockville, MD National Institute of Health (NIH), Bethesda, Maryland
Cancer Cell Toxicity qHTS protocol 1. In a 1536 well, tissue culture treated white solid bottom plates (Corning 7494), 5 uL of KB-8-5-11 cell solution (final concentration of 500 cells / well) was dispensed using the Multidrop Combi dispenser (Thermo Fisher Scientific) into columns 3-48, rows 1-32. DMEM + 10% FBS + 100 U/mL penicillin / 100ug/mL streptomycin media solution was dispensed into column 1-2, row 1-32 also using the Multidrop Combi dispenser. For follow-up confirmation, KB 8-5-11 was also plated in medium supplemented with 1uM tariquidar. 2. Control and Compounds were pin transferred (~23nL volume) to the assay plates via Wako Pin-tool (Wako Automation, Richmond VA) equipped with a 1536 pin head. The compounds were transferred to columns 5-48 resulting in a final concentration ranging from 0.17 nM to 103 uM. Dose response titration of Bortezomib was pin transferred into column 3, rows 1-32 (2mM; 1:2 dilution; 16 points; n = 2) resulting to a final concentration range of 0.3nM - 9.2uM. 3. The assay plates were further incubated in the at 37C, 5% CO2, 95% Rh for 72 hr. 4. After incubation, 2.5uL of CellTiter-Glo reagent (Promega) was added to the assay plates (column 1-48, rows 1-32) using the Multidrop Combi dispenser. 5. The assay plates were incubated at room temperature for 10 minutes. 6. Luminescence signal was acquired via the ViewLux plate reader (PerkinElmer) using a clear emission filter, 1 sec exposure, and 1x binning settings.
% is scaled to controls: 0 for no effect and ±100 for the full control effect; potency is read from the fitted curve at half-maximal effect.

Compound | activity change, negative = toxicity [%] | outcome | Potency
C/C1=C\CC(=O)/C=C/C=C\c2csc(n2)[C@@H](C)NC(=O)C[C@@](S)([C@@H](C)C(=O)O)CC1 | 8.58 | – | –
C[C@H]1C[C@@H]([C@@H]2CC[C@]34O[C@H](CC[C@@]35C[C@H](C)C(=O)O5)CN24)OC1=O | -1.94 | – | –
CCCCCC[C@H](CCCCC[C@@H](O)C(N)=O)OC(=O)[C@@H]1CC=CN1C(=O)c1ccccc1O | 7.25 | – | –
O=C(O)[C@@]12CO[C@@]3(O)C4CCN(CC[C@H]31)[C@H]4c1c2[nH]c2ccccc12 | 3.22 | – | –
CC1C(=O)C23CCC1C[C@]21O[C@@H]2C(C)(C)C=CC(=O)[C@@]23COC1=O (stereo not given in full) | – | inactive | –
O=C(OC1Cc2c(O)cc(O)cc2OC1c1cc(O)c(O)c(O)c1)c1cc(O)c(O)c(O)c1 (stereo not given) | – | inactive | –
O=C1CC(c2cc(O)cc(O)c2)Oc2cc(O)ccc21 (stereo not given) | -9.71 | – | –
CC1(C)CCC[C@]2(C)[C@@H]1CC[C@@]13C[C@@H](CC[C@H]12)C(C)(O)C3 (stereo not given in full) | 8.07 | – | –
COc1cc(O)c2c3c(c(O)cc(C)c13)C(=O)OC2 | – | inactive | –
C=C1C[C@@]23C=CC(=O)[C@@](C)(CCC(=O)Nc4c(O)ccc(C(=O)O)c4O)C2C[C@@H]1CC3O (stereo not given in full) | -0.603 | – | –
C=C1C(=O)C[C@H]2C[C@@H]1[C@]2(C)CCC=C(C)C | 3.04 | – | –
COc1cc(/C=C/C(=O)O)ccc1O | – | inactive | –
C=C(C)[C@@H]1CC[C@]2(C)CC[C@]3(C)[C@H](CC[C@@H]4[C@@]5(C)CC[C@H](O)C(C)(C)[C@@H]5CC[C@]43C)[C@@H]12 | – | – | inactive
O=C(O)CC1OCc2c(O)cccc21 (stereo not given) | -3.52 | – | –
C1=C2CCCN[C@@H]2[C@@H]2CCN3CCCC[C@@H]3[C@H](C1)C2 | 8.62 | – | –
CC(O)/C=C/C1(O)C(C)(C)CC(O)CC1(C)O (stereo not given) | – | inactive | –
COc1cc(/C=C2/C(=O)N(c3ccc(O)cc3C(=O)O)[C@H](c3ccc(O)c(OC)c3)C2C(=O)Nc2ccc(O)cc2C(=O)O)ccc1O (stereo not given in full) | – | inactive | –
CC12C[C@]3(O)O[C@@H](O1)[C@]1(COC(=O)c4ccccc4)[C@@H]3CC21OC1OC(CO)C(O)C(O)C1O (stereo not given in full) | 7.63 | – | –
CO[C@@H]1C[C@@H](C[C@H]2CC[C@H](C)[C@H]([C@@H](C)C(=O)O)O2)O[C@]2(O[C@](C)([C@H]3CC[C@@](C)([C@@H]4O[C@@H]([C@H]5O[C@](C)(O)[C@H](C)C[C@@H]5C)C[C@@H]4C)O3)C[C@H]2C)[C@@H]1C | – | – | 5.9 µM (active)
CC1=CC[C@@]2(C[C@@H]1O)[C@@H](C(=O)O)CC[C@H]2C(C)C | – | inactive | –

Compound | activity change, negative = toxicity [%] | outcome | Potency
C=C1C[C@@]23C=CC(=O)[C@@](C)(CCC(=O)Nc4c(O)ccc(C(=O)O)c4O)C2C[C@@H]1CC3 (stereo not given in full) | 8.3 | – | –
CO[C@@H]1[C@H](O)[C@@H](C)O[C@@H](OC[C@@H]2C(C)OC(=O)/C=C/[C@H](C)C(O[C@@H]3O[C@H](C)CC4(OC(=O)O[C@@H]4C)C3O)[C@@H](C)CC(C)C(=O)CC[C@H]3OC23)[C@@H]1OC (stereo not given in full) | – | inactive | –
O=C1c2c(O)cc(O)cc2O[C@@H](c2ccc(O)cc2)[C@@H]1c1c(O)cc(O)c2c(=O)cc(-c3ccc(O)c(O)c3)oc12 | 6.44 | – | –
CC1C(=O)C23CCC1C[C@@]21O[C@H]2C(C)(C)C=CC(=O)[C@@]23COC1=O (stereo not given in full) | -0.432 | – | –
C[C@@H]1C[C@H]2C[C@]3(CCCCN3C)[C@@H]3C[C@H]2[C@H](C1)N(C)C3 | -18.5 | – | –
O=Cc1ccc2n1C[C@@]1(C[C@H](O)[C@H](O)CO1)OC2 | 3.43 | – | –
CC1(C)C=Cc2c(ccc3c2OC[C@@H](c2ccc(O)cc2O)C3)O1 | -4.13 | – | –
CN1CC[C@]2(c3cccc4c3N[C@@H]3N(C)CC[C@]43[C@@]34CCN(C)[C@@H]3Nc3ccccc34)c3ccccc3N[C@H]12 | – | – | 16.6 µM (active)
C=C1C[C@@]23C=CC(=O)[C@@](C)(CCC(=O)Nc4c(OC5O[C@H](CO)[C@@H](O)[C@H](O)[C@H]5O)ccc(C(=O)O)c4O)C2C[C@@H]1CC3 (stereo not given in full) | – | inactive | –
CC[C@H](C)[C@H](NC(=O)C(Cc1ccc(O)cc1)NC(=O)C(Cc1c[nH]c2ccccc12)NC(=O)[C@H](C)N)C(=O)N1C(C(=O)NC(Cc2ccc(O)cc2)C(=O)O)CC2(c3ccc(O)cc3)c3ccccc3NC12 (stereo not given in full) (H-A[ξW][ξY]I[X4][ξY]-OH) | – | inactive | –
C/C(=C\[C@H](C)C(=O)CCCC1CC(=O)NC(=O)C1)C(O)[C@@H](C)[C@H](O)C/C=C/CC/C=C/C(=O)O (stereo not given in full) | 9.8 | – | –
C[C@@H]1C(=O)[C@]23CC[C@H]1C[C@]21O[C@H]2C(C)(C)C=CC(=O)[C@]23COC1=O | 8.57 | – | –
C[C@@H]1O[C@H](c2c(O)cc(O)c3c(=O)cc(-c4ccc(O)cc4)oc23)[C@H](O)[C@H](O)[C@H]1O | – | inactive | –
CCCCCCCCCCCCCCC[C@H](O)C[C@@H](O)C[C@@H](O)C[C@@H](O)C[C@@H](O)C[C@H]1CC=CC(=O)O1 | – | – | 6.62 µM (active)
C=C1[C@H]2CC[C@@]3(C=CC(=O)[C@@](C)(CCC(=O)Nc4c(O)ccc(C(=O)O)c4O)C3C2)[C@H]1O (stereo not given in full) | 3.45 | – | –
C[C@@]12C[C@@H](C[C@H]3C(=O)O[C@@H](c4ccoc4)[C@H](OC(=O)c4ccccc4)[C@@H]31)OC2=O | – | inactive | –
COc1ccc2cc(NC(=O)C3=NO[C@H]4[C@H](O)C=C[C@@H](Cl)[C@@]4(O)C3)c(=O)oc2c1OC | 2.22 | – | –
C/C1=C/[C@@H](C)[C@H](O)C/C=C/CC/C=C/C(=O)O[C@@H]1[C@H](C)C(=O)/C=C/CC1CC(=O)NC(=O)C1 | -4.34 | – | –
COc1ccc([C@@H]2c3cc(OC)c(OC)cc3C(=O)C(C)C2C)cc1OC (stereo not given in full) | -15.3 | – | –
C[C@]12CC[C@]3(C1)[C@H](CC2=O)CC(OC(=O)c1ccccc1)[C@H]1[C@@](CO)(C(=O)O)CCC[C@@]13C (stereo not given in full) | -1.31 | – | –
